Source: PubChem BioAssay (National Center for Advancing Translational Sciences (NCATS))
IL1B secr inh: inhibitors of inflammasome signaling (IL-1 beta secretion); THP-1 LPS/ATP IL-1B secretion, AlphaLISA, 16 h; hits give low values; activity change, % at 57.5 µM; 4.7% of 360,000 active; AID 743279; in the data active = activity change below about -50%; inconclusive = mostly about -30% to -49%
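Secreted IL-1B measured by AlphaLISA bead assay after 16 h compound exposure of THP-1 cells; compounds (final up to 57.5 uM) added 1 h before LPS (250 ng/mL) and ATP (1.25 mM) stimulation; lower signal means less secretion.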
TDP1 cell CPT: DT40-hTDP1 cell growth loss with CPT; Potency, µM (series often up to 46.2 µM), inactives show at the top dose activity change, negative = growth inhibition, usual class: inhibitors; AID 686979; chicken DT40 Tdp1-/-;hTDP1 cells + 20 nM CPT, ATP luminescence, 48 h; 12% of 420,000 active; also: potency is read from the fitted curve at half-maximal effect; nearly all actives have a fitted effect of over 55% in size
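Chicken DT40 Tdp1-/- cells complemented with human TDP1, 400 cells/well, exposed to compounds plus 20 nM camptothecin for at least 48 h at 37 C; viability read as ATP content by CellTiter-Glo luminescence.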
DT40 TDP1 no CPT: qHTS for Inhibitors of human tyrosyl-DNA phosphodiesterase 1 (TDP1): qHTS in cells in absence of CPT; DT40 Tdp1-/- hTDP1 cells, no CPT, ATP luminescence, 48 h; 15% of 420,000 active; Potency, µM (doses to about 46.2 µM), without a hit: at the highest dose activity change, negative = growth inhibition, actives largely listed as inhibitors; also: potency is read from the fitted curve at half-maximal effect; nearly all actives have a fitted effect of over 55% in size
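No-CPT arm: Tdp1-/-;hTDP1 DT40 cells (400/well) plus compounds, incubated ≥48 hr at 37 °C. Readout CellTiter-Glo luminescence.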
12-LOX inh: inhibitors of human 12S-lipoxygenase ALOX12; P18054; purified 12hLO, xylenol orange hydroperoxide absorbance; Potency, µM (highest dose often 108 µM), for inactives: at the top dose activity change, negative = inhibition, actives largely listed as inhibitors; 1.1% of 580,000 active; AID 1671190; also: potency is read from the fitted curve at half-maximal effect
Target sequence (P18054 whole entry, looked up): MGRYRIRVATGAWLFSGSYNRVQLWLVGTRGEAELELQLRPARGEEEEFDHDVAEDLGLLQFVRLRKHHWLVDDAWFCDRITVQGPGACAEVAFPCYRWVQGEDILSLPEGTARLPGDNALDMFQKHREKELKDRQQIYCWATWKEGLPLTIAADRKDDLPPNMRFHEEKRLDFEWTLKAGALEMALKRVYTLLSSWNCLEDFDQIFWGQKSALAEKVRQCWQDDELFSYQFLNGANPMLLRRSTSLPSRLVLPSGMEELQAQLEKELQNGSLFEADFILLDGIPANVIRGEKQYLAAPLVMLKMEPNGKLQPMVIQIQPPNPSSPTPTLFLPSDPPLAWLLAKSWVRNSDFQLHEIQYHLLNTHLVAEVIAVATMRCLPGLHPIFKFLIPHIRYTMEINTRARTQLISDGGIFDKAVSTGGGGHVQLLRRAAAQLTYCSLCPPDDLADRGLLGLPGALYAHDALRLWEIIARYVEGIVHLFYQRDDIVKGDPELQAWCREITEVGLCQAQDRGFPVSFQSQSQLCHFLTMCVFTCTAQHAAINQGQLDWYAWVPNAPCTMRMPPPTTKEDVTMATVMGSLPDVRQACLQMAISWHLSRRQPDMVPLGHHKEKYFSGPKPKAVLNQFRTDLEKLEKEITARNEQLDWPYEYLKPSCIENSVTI
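Hydroperoxide product was detected by ferrous iron/xylenol orange as the 573 to 405 nm absorbance ratio. Arachidonic acid at 40 uM (final) was turned over for 30 min at room temperature by 150 nM human 12hLO, pH 7.0 Hepes buffer, after 15 min compound preincubation.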
HT1080-NT tox: kills 2HG-producing HT-1080-NT fibrosarcoma cells | 1.6% of 360,000 active | AID 686970 | HT-1080-NT fibrosarcoma viability, CellTiter-Glo ATP luminescence, 48 h | Potency, µM (highest dose often 46.1 µM), inactives show at the top dose activity, negative = less viability, most hits filed as cytotoxic;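 also: NT is the 2HG producing partner of a matched IDH1 knockdown line; potency is read from the fitted curve at half-maximal effect; 0% = DMSO-treated cells and -100% = media-only wells without cells; nearly all actives have a fitted effect of over 55% in size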
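Compounds were tested in concentration-response format on HT-1080-NT cells for 48 hours at 37 degrees C. Cell viability came from CellTiter-Glo luminescence; curves were classified by r2, response magnitude and activity.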
HT1080 IDH1KD tx: toxicity to HT-1080 IDH1 knockdown cells (counter line). HT-1080 IDH1 knockdown viability, ATP luminescence, 48 h. Potency, µM (highest dose often 46.1 µM), for inactives: top-dose activity, negative = toxicity, usual class: cytotoxic. 2% of 360,000 active;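 also: potency is read from the fitted curve at half-maximal effect; 0% = DMSO wells and -100% = cell-free medium wells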
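CellTiter-Glo luminescence after 48 h compound exposure at 37 degrees C of IDH1-knockdown HT-1080 cells in 5% FBS RPMI. %Activity scaled between DMSO wells and cell-free media wells, with curves fitted and assigned curve classes.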
* hit, by the source's call; u = inconclusive; x = no result shown; ! = not active in a repeat; [ ] = remark or other dose. The sample as a whole holds a higher share of hits than the screen did. Unless noted, calls follow the shape of the dose curve; as a rule, active = well fitted curve in the direction sought with a large enough effect; inconclusive = small, poorly fitted or top-dose-only effect, or another doubt; inactive = no such curve, though single readings can be large; an effect the other way counts as inactive or inconclusive. Unless noted, % is scaled to controls: 0 for no effect and ±100 for the full control effect.

SMILES	IL1B secr inh	TDP1 cell CPT	DT40 TDP1 no CPT	12-LOX inh	HT1080-NT tox	HT1080 IDH1KD tx
COc1ccc(CC(N)c2csc(NC(=O)Nc3ccccc3Cc3ccccc3)n2)cc1 (stereo not drawn)	-52*	21µM*	16µM*	u	u	u
O=C(OCc1cccc([N+](=O)[O-])c1)C1CCCN1C(=O)C12CC3CC(CC(C3)C1)C2 (stereo not drawn)	x	x	x	8%	x	x
Cc1[nH]c2ccc(Br)cc2c1CCNC(=O)c1cc2ccccc2oc1=O	x	x	x	-8%	x	x
O=C(NCCc1ccccc1)N1CCC(c2noc(-c3cnccn3)n2)C1 (stereo not drawn)	x	x	x	32%	x	x
Cc1cc(C)c(S(=O)(=O)ON2C(=O)c3ccccc3C2=O)cc1C	-61*	2.6µM*	3.3µM*	u	u	10µM*
COc1cc(NS(C)(=O)=O)ccc1Nc1c2ccccc2nc2ccccc12	-105*	0.21µM*	0.13µM*	u	12µM*	16µM*
Clc1ccccc1Cc1noc(CN2CCN(Cc3ccccn3)CC2)n1	11	2%	u	4%	15%	16%
COc1ccc(N2CCN(C(=O)CSc3n[nH]c(-c4ccccc4)n3)CC2)cc1	x	u	u	0%	x	x
O=C(c1ccc(-c2ccccc2)cc1)N1CCN(c2nc3ccccc3o2)CC1	-19	-23%	u	23%	1%	0%
CC1(C(=O)Nc2ccc3c(c2)OCCO3)CCN1Cc1csc2ccccc12 (stereo not drawn)	-15	u	u	-29%	-23%	u
Cn1c(C(=O)NCCNC(=O)c2ccc(F)cc2)cc2ccccc21	x	x	x	5%	x	x
CCOc1ccc(N2C(=O)C(Cl)=C(Nc3ccccc3O)C2=O)cc1	-9	21µM*	13µM*	u	-18%	-27%
Cc1noc(C)c1C(=O)N1CCC2(CC1)CC(c1ccccc1)C(=O)N(C)C2 (stereo not drawn)	x	x	x	54%	x	x
CC1(C)C=Cc2cc3ccc(=O)oc3cc2O1	-10	15µM*!	8.2µM*!	-22%	u	-10%
COC(=O)c1cccc(NC(=O)c2ccc(OC)c(Cl)c2)c1	-72*	3%	u	u	6%	u
O=C(NC(=S)Nc1ccc(N2CCOCC2)cc1)c1ccc(Cl)cc1	15	-14%	-9%	-10%	13%	8%
CCc1cccc(NS(=O)(=O)c2c(C)n[nH]c2C)c1	5	-2%	-6%	u	12%	7%
CCOC(=O)CCC(=O)NNC(=O)c1ccc(NC(=O)c2ccccc2)cc1	-8	18µM*	u	177%	-7%	-4%
Cc1ccc(NC(=S)Nc2ccc(F)cc2)cc1C	-58*	u	u	u	-3%	0%
CCOC(=O)c1cnc2ccc(OC)cc2c1NCCc1ccccc1	x	u	10µM*	u	x	x
Cc1ccc(S(=O)(=O)c2nnn(-c3cccc(Cl)c3)c2C)cc1	x	x	x	-12%	x	x
CCOc1ccccc1NC(=O)CCc1c(C)nc2cc(-c3ccccc3)nn2c1C	x	18µM*	12µM*	-4%	x	x
Cc1ccc2c(C)c(C(=O)N3CCN(c4ccccc4)C(=O)C3)oc2c1C	x	x	x	31%	x	x
CC(C)C(=O)NC(c1ccccc1Cl)c1c(O)ccc2ccccc12 (stereo not drawn)	u	u	-27%	-28%	-4%[9.24 µM]	-4%
COc1ccc(OC)c(CN2CC[C@@H]3OCC(=O)N(Cc4c[nH]c5ccccc45)[C@H]3CC2)c1	x	x	x	-24%	x	x
SMILES	IL1B secr inh	TDP1 cell CPT	DT40 TDP1 no CPT	12-LOX inh	HT1080-NT tox	HT1080 IDH1KD tx
O=C1C=C(c2ccccc2C(F)(F)F)C[C@@H](c2ccc3c(c2)OCO3)C1	-13	u	18µM*	-4%	u	-30%
CC(=O)N1CCN(c2ccc(NC(=O)C(c3ccccc3)c3ccccc3)cc2)CC1	-58*	-26%	-22%	1%	-23%	-3%
CC(C)CCNC(=O)CC1CCCN(c2cnn(C)c(=O)c2)C1 (stereo not drawn)	x	x	x	14%	x	x
CCc1cc(=O)oc2cc(C)cc(OCC(=O)N3CCC(C(=O)NC(C)C)(c4ccccc4)CC3)c12	u	23µM*	21µM*	11%	-27%	-16%
CCOC(=O)c1nnc(-c2ccccc2)nc1Oc1ccc(Cl)cc1	-71*	21µM*	16µM*	u	u	u
CC(NC(=O)Cc1ccc(N(Cc2ccccc2)C(=O)c2ccco2)cc1)c1ccccc1 (stereo not drawn)	x	x	x	1%	x	x
O=C(NC1CC1)C1(CCO)CCN(c2ncccn2)C1 (stereo not drawn)	x	x	x	36%	x	x
O=C(N/N=C/C(Br)=C/c1ccccc1)c1cnccn1	-99*	1.6µM*	2.3µM*	178%	u	u
O=C(Cc1ccccc1)NNC(=O)c1ccc(NC(=O)c2ccccc2)cc1	12	u	-29%	-22%	-28%	u
CC[N+](CC)=N/N=C1\C=CC[N+]([O-])=C1	0	-2%	-22%	-1%	19%	u
COC(=O)C1(C)NC(c2ccc(O)cc2)C2C(=O)N(c3ccc(C)cc3)C(=O)C21 (stereo not drawn)	22	12%	8%	12%	16%	6%
Cc1cccc(-n2nnc(C(=O)NC3CCCc4ccccc43)c2N)c1 (stereo not drawn)	-16	u	18µM*	45%	-9%	u
Cc1ccc(OCc2cc(C(=O)N(C)Cc3ccccn3)no2)cn1	x	x	x	25%	x	x
Cc1ccc(/C=C2\SC(=O)N(CCNC(=O)C3CSC4(C)CCC(=O)N34)C2=O)cc1 (stereo not drawn)	u	u	15µM*	u	5%	6%
COc1ccc([N+](=O)[O-])cc1NS(=O)(=O)c1ccccc1	0	-6%	-29%	5%	6%	11%
Cc1ccc(Cl)cc1NC(=O)Nc1cccs1	-4	-25%	21µM*	-9%	-14%	-16%
COC(=O)c1cccc(OC(=O)/C=C/c2ccc(-c3ccccc3)s2)c1	x	x	x	13%	x	x
CS(=O)(=O)N1CCC2(CCN(Cc3nccs3)CC2)CC1	x	7%	-11%	0%[57.4 µM]	x	x
CCOc1ccc(NC(=O)c2ccccc2NC(=O)CN2CCCCCC2)cc1	-8	-23%	u	2%	-4%	-6%
Cc1cccc(N(C)C(=O)CN2C(=O)NC3(CCCCC3)C2=O)c1	x	x	x	36%	x	x
COc1ccc(C(=O)NCC(c2cccnc2)N2CCc3ccccc32)cc1 (stereo not drawn)	x	9.2µM*	u	-13%	x	x
N#Cc1cc2c(=O)n(CCCCN3CCCC3)ccc2[nH]c1=O	x	x	x	21%	x	x
FC(F)(F)c1cnc(Sc2ncnc3sccc23)c(Cl)c1	x	x	x	-17%	x	x
Cc1cc(C)cc(NC(=O)N2CCC(c3nc4ccccc4o3)CC2)c1	0	u	-27%	0%	4%[9.24 µM]	8%
